Reference: ChEMBL document CHEMBL4513146, “CO-ADD screening of Karazin Kharkiv National University (Ukraine) compounds”
Potency and affinity values are given separately.

How the values were obtained:
Staphylococcus aureus = conditions: Concentration 32 ug.mL-1;; ASSAY_TEST Inhibition of Bacterial Growth; detection method Absorption (OD600); MEDIA CAMHB; plate type 384well; NBS; CORNING #3640; time 18 hr
Escherichia coli = conditions: Concentration 32 ug.mL-1;; ASSAY_TEST Inhibition of Bacterial Growth; detection method Absorption (OD600); MEDIA CAMHB; plate type 384well; NBS; CORNING #3640; time 18 hr

SMILES | Inhibition (Staphylococcus aureus) [%] | Inhibition (Escherichia coli) [%]
Cc1ccc(NC(=O)Cn2nc3ccc(-c4ccccc4)nn3c2=O)cc1 | 2.61 | -12.45
CCCCc1ccc(NC(=O)Cn2nc3c(N4CC(C)CC(C)C4)nccn3c2=O)cc1 (stereo unspecified) | -4.53 | -8.88
COc1ccc(NC(=O)Cn2nc3ccc(SC4CCCCC4)nn3c2=O)c(OC)c1 | 7.02 | -7.62
Cc1cccc(N(C)C(=O)Cn2nc3cc(C)nc(Nc4ccc(F)c(C)c4)n3c2=O)c1 | 1.96 | -7.99
Cc1ccc(Cn2nc3c(=O)n(-c4cccc(Cl)c4C)ccn3c2=O)cc1 | 8.26 | -3.14
COc1ccc(Cl)cc1NC(=O)CSc1nnc2c(=O)n(-c3ccc(C)c(C)c3)ccn12 | 15.8 | -1.54
COC(=O)c1ccc(NC(=O)Cn2nc3nc(N4CCCCCC4)ccn3c2=O)cc1 | 7.17 | -2.48
O=C(Cn1nc2c(SC3CCCCC3)nccn2c1=O)Nc1ccccc1Br | -0.6 | -5.42
Cc1ccc(Sc2nccn3c(=O)n(CC(=O)Nc4ccc(C)cc4Br)nc23)c(C)c1 | 8.09 | -4.19
Cc1ccc(Sc2nccn3c(=O)n(CC(=O)Nc4ccccc4C)nc23)c(C)c1 | -3.06 | -8.99
O=C(Cn1nc2c(SC3CCCCC3)nccn2c1=O)Nc1ccc(Br)cc1 | 7.56 | -4.82
CC(=O)c1ccc(NC(=O)Cn2c(=O)c3nnc(C(C)C)n3c3ccccc32)cc1 | 5.44 | -3.86
Cn1c(=O)c2ccc(C(=O)NC3CCCC3)cc2n2c(SCC(=O)Nc3cc(F)ccc3F)nnc12 | 8.34 | -3.62
COc1ccc(NC(=O)Cn2nc3ccc(-c4ccc(Cl)cc4)nn3c2=O)cc1 | 8.85 | -4.11
CC(C)c1ccc(Cn2c(=O)c3sccc3n3c(SCc4cccc(C(F)(F)F)c4)nnc23)cc1 | 11.56 | 1.07
Cc1ccc(-c2ccc3nn(CC(=O)Nc4ccc(Br)cc4F)c(=O)n3n2)cc1 | 3.77 | -3
COc1ccccc1-n1ccn2c(SCC(=O)Nc3ccc(C)cc3C)nnc2c1=O | 14.03 | -4.75

SMILES | Inhibition (Staphylococcus aureus) [%] | Inhibition (Escherichia coli) [%]
COc1cc(NC(=O)Cn2nc3c(N4CCCC(C)C4)nccn3c2=O)cc(OC)c1 (stereo unspecified) | -12.69 | -14.56
CCc1ccc(NC(=O)Cn2nc3c4cc(-c5ccc(Cl)cc5)nn4ccn3c2=O)cc1 | 10.21 | 3.59
Cc1ccc(-n2ccn3c(=O)n(Cc4cccc(F)c4)nc3c2=O)cc1C | -0.24 | -8.8
Cc1ccc(Oc2nccn3c(=O)n(CC(=O)Nc4cc(F)ccc4F)nc23)cc1 | 15.96 | -1.03
O=C(CSc1nnc2c(=O)n(-c3ccccc3)ccn12)Nc1cccc(Cl)c1 | 1.05 | -12.66
COc1cccc(-c2noc(Cn3nc4ccc(-c5ccccc5)nn4c3=O)n2)c1OC | 13.66 | -2.67
O=C(Cn1nc2ccc(SC3CCCCC3)nn2c1=O)Nc1ccc2c(c1)CCC2 | 4.8 | -2.69
Cc1ccc(NC(=O)Cn2c(=O)c3nnc(C(C)C)n3c3ccccc32)cc1F | 13.81 | 1.95
Cc1ccccc1CN(c1ccc(C(C)C)cc1)S(=O)(=O)c1cccn2cnnc12 | 17.72 | 2.74
CCCCOc1ccc(-c2cc3c4nnc(SCC(=O)Nc5cccc(C#N)c5)n4ccn3n2)cc1 | -7.95 | -7.05
Cc1cccc(N(C)C(=O)Cn2nc3cc(C)nc(Nc4ccc(C)c(F)c4)n3c2=O)c1 | -15.22 | 0.9
CCc1nnc2c(S(=O)(=O)N(Cc3cc(F)cc(F)c3)c3ccc(C)cc3)cccn12 | 10.46 | -5.17
O=c1n(Cc2ccc(Cl)cc2)nc2ccc(-c3ccccc3)nn12 | 3.14 | -1.49
Cc1c(Cl)cccc1-n1ccn2c(=O)n(Cc3cccc(Cl)c3)nc2c1=O | 7.64 | -4.76
COc1ccc(N(Cc2cccc(F)c2)S(=O)(=O)c2ccc3nnc(C)n3c2)cc1 | -0.61 | -14.24
Cc1ccc(C)c(S(=O)(=O)Nc2ccc3nncn3n2)c1 | 15.24 | 1.21
